Where “and” joins values, the source holds several entries; their conditions need not be identical. Equal entries are not always repeated. About 83,000 compounds went through this panel and 20% of them were active in at least one assay; those are over-represented in the sample as a whole.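 Each cell line was grown in a 96-well plate and treated with one concentration of compound for 48 hours. Values below 10 were considered active.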 Calls of active or inactive are those of the source.
How the values were obtained:
Experiment in all cases: NCI-60 one-dose screen, 48 h (100 = growth as untreated, 0 = no growth, -100 = all killed)
Conditions in all cases: 10 µM
NCI-H23 lung = system: NCI-H23 lung
NCI-H226 lung = system: NCI-H226 lung
NCI-H322M lung = system: NCI-H322M lung
HOP-62 NSCLC = system: HOP-62 NSCLC
NCI-H460 lung = system: NCI-H460 lung
HOP-92 NSCLC = system: HOP-92 NSCLC
NCI-H522 lung = system: NCI-H522 lung
A549/ATCC NSCLC = system: A549/ATCC NSCLC
786-0 renal = system: 786-0 renal
COLO 205 colon = system: COLO 205 colon
DU-145 prostate = system: DU-145 prostate
K-562 leukemia = system: K-562 leukemia
MALME-3M melanoma = system: MALME-3M melanoma
MDA-MB-231 breast = system: MDA-MB-231 breast
RXF 393 renal = system: RXF 393 renal
SF-268 CNS = system: SF-268 CNS
SF-295 CNS = system: SF-295 CNS
SF-539 CNS = system: SF-539 CNS
UACC-257 melanoma = system: UACC-257 melanoma
M14 melanoma = system: M14 melanoma

Measured: growth

COS(=O)(=O)c1ccccc1
inactive: NCI-H23 lung 98.5% | NCI-H226 lung 107% | NCI-H322M lung 106% | HOP-62 NSCLC 102% | NCI-H460 lung 112% | HOP-92 NSCLC 105% | NCI-H522 lung 111% | A549/ATCC NSCLC 105% | 786-0 renal 115% | COLO 205 colon 113% | DU-145 prostate 114% | K-562 leukemia 103% | MALME-3M melanoma 111% | MDA-MB-231 breast 123% | RXF 393 renal 109% | SF-268 CNS 95.9% | SF-295 CNS 109% | SF-539 CNS 101% | UACC-257 melanoma 101%

COc1ccc(/C=C\[N+](=O)[O-])cc1OC
inactive: NCI-H23 lung 83.9% and 65.5% | NCI-H226 lung 101% and 77.5% | NCI-H322M lung 129% and 90.2% | HOP-62 NSCLC 107% and 88% | NCI-H460 lung 45.6% and 63.3% | HOP-92 NSCLC 92.8% and 82.3% | NCI-H522 lung 80.6% and 75.6% | A549/ATCC NSCLC 67.9% and 68.7% | 786-0 renal 96.4% and 47.9% | COLO 205 colon 76.5% and 64.5% | DU-145 prostate 60.5% and 59.3% | K-562 leukemia 69.7% and 27.5% | MALME-3M melanoma 155% and 105% | MDA-MB-231 breast 91.4% and 68.9% | SF-268 CNS 73.8% and 70.3% | SF-295 CNS 60.6% and 85.3% | SF-539 CNS 88.1% and 59.3% | UACC-257 melanoma 33.8% and 73% | M14 melanoma 75.6% and 42.5%
active: RXF 393 renal 4.99% and -51.1%

CN(CCCl)c1ccc(/C=C/C2=[N+](C)c3ccccc3C2(C)C)cc1
active: NCI-H23 lung 9.42% | COLO 205 colon -7.09%
inactive: NCI-H226 lung 46.6% | NCI-H322M lung 46.7% | HOP-62 NSCLC 41.1% | NCI-H460 lung 17.7% | HOP-92 NSCLC 31.1% | NCI-H522 lung 30.4% | A549/ATCC NSCLC 31.8% | 786-0 renal 57.6% | DU-145 prostate 28.9% | K-562 leukemia 26.9% | MALME-3M melanoma 23.5% | MDA-MB-231 breast 21.1% | RXF 393 renal 82.3% | SF-268 CNS 31.8% | SF-295 CNS 45.5% | SF-539 CNS 14.4% | UACC-257 melanoma 30.8% | M14 melanoma 37.4%

COc1ccc2c(ccc3oc([N+](=O)[O-])cc32)c1
active: NCI-H23 lung -9.56% | NCI-H226 lung -4.88% | NCI-H322M lung -10.7% | HOP-62 NSCLC -4.6% | NCI-H460 lung -3.44% | NCI-H522 lung -52% | A549/ATCC NSCLC 0.82% | 786-0 renal -2.34% | COLO 205 colon -76.3% | DU-145 prostate 0.495% | K-562 leukemia 0.428% | MALME-3M melanoma -55% | MDA-MB-231 breast -20.3% | RXF 393 renal -64.3% | SF-268 CNS -6.08% | SF-295 CNS -0.437% | SF-539 CNS -18.7% | UACC-257 melanoma -56.9% | M14 melanoma -40.2%
inactive: HOP-92 NSCLC 10.8%

O=C1C=Cc2ccccc2C1=O
inactive: NCI-H23 lung 73.5% | NCI-H226 lung 100% | NCI-H322M lung 100% | HOP-62 NSCLC 73% | NCI-H460 lung 78.7% | HOP-92 NSCLC 93.7% | NCI-H522 lung 47.2% | A549/ATCC NSCLC 97.9% | 786-0 renal 110% | COLO 205 colon 117% | DU-145 prostate 45.9% | K-562 leukemia 38.6% | MALME-3M melanoma 52.7% | MDA-MB-231 breast 67.1% | RXF 393 renal 46.5% | SF-268 CNS 87.8% | SF-295 CNS 94% | SF-539 CNS 76.7% | UACC-257 melanoma 75.9% | M14 melanoma 39.4%

O=C1CCC(=O)N1SC(Cl)(Cl)Cl
inactive: NCI-H23 lung 108% | NCI-H226 lung 101% | NCI-H322M lung 106% | HOP-62 NSCLC 113% | NCI-H460 lung 108% | HOP-92 NSCLC 105% | NCI-H522 lung 80.4% | A549/ATCC NSCLC 107% | 786-0 renal 106% | COLO 205 colon 112% | DU-145 prostate 120% | K-562 leukemia 95.3% | MALME-3M melanoma 118% | MDA-MB-231 breast 113% | RXF 393 renal 108% | SF-268 CNS 109% | SF-295 CNS 117% | SF-539 CNS 109% | UACC-257 melanoma 110% | M14 melanoma 108%

Cc1cc(C(C)(C)c2ccc(O)c(C)c2)ccc1O
inactive: NCI-H23 lung 97.4% | NCI-H226 lung 107% | NCI-H322M lung 93.4% | HOP-62 NSCLC 97.4% | NCI-H460 lung 110% | HOP-92 NSCLC 110% | NCI-H522 lung 83.8% | A549/ATCC NSCLC 75.7% | 786-0 renal 102% | COLO 205 colon 100% | DU-145 prostate 107% | K-562 leukemia 80.8% | MALME-3M melanoma 88.4% | MDA-MB-231 breast 80.5% | RXF 393 renal 93.5% | SF-268 CNS 90.3% | SF-295 CNS 104% | SF-539 CNS 92.2% | UACC-257 melanoma 81.7% | M14 melanoma 106%

S=C=NCCc1ccccc1
inactive: NCI-H23 lung 20% | NCI-H226 lung 85.8% | NCI-H322M lung 110% | HOP-62 NSCLC 85.2% | NCI-H460 lung 58.5% | HOP-92 NSCLC 56.5% | NCI-H522 lung 44.1% | A549/ATCC NSCLC 61.7% | 786-0 renal 71.5% | COLO 205 colon 63.1% | DU-145 prostate 44.5% | K-562 leukemia 20.4% | MALME-3M melanoma 88.7% | MDA-MB-231 breast 38.4% | RXF 393 renal 31.5% | SF-268 CNS 58.2% | SF-295 CNS 115% | SF-539 CNS 29.1% | UACC-257 melanoma 88.5%

C/C(=C\c1ccc(Cl)c(Cl)c1)[N+](=O)[O-]
-55.4% (active) and 105% (inactive): MALME-3M melanoma
-86.8% (active) and 95% (inactive): M14 melanoma
-29.8% (active) and 89.5% (inactive): HOP-92 NSCLC
-87.3% (active) and 82.6% (inactive): NCI-H522 lung
-26.3% (active) and 101% (inactive): MDA-MB-231 breast
0.843% (active) and 78.6% (inactive): K-562 leukemia
-57.9% (active) and 101% (inactive): COLO 205 colon
-19.1% (active) and 102% (inactive): SF-268 CNS
-91.7% (active) and 100% (inactive): RXF 393 renal
8.46% (active) and 104% (inactive): DU-145 prostate
active: UACC-257 melanoma -88.8%
inactive: NCI-H23 lung 44.6% and 94.8% | NCI-H226 lung 98.1% | NCI-H322M lung 94.6% and 100% | HOP-62 NSCLC 86.9% | NCI-H460 lung 55.6% and 105% | A549/ATCC NSCLC 74.3% and 76.6% | 786-0 renal 45.8% and 94.9% | SF-295 CNS 94.5% | SF-539 CNS 96.3% and 100%

COc1cc2c(cc1OC)C13CCN4CC5=CCOC6CC(=O)N2C1C6C5CC43 (stereo not drawn)
inactive: NCI-H23 lung 90% and 100% | NCI-H226 lung 95.9% and 95.7% | NCI-H322M lung 118% and 144% | HOP-62 NSCLC 120% and 102% | NCI-H460 lung 120% and 83.2% | HOP-92 NSCLC 87.4% | NCI-H522 lung 105% and 99.1% | A549/ATCC NSCLC 99.4% | 786-0 renal 112% and 99.6% | COLO 205 colon 95.8% and 89% | DU-145 prostate 123% and 116% | K-562 leukemia 124% and 74.9% | MALME-3M melanoma 126% and 103% | MDA-MB-231 breast 111% and 87.4% | RXF 393 renal 127% | SF-268 CNS 103% | SF-295 CNS 105% and 134% | SF-539 CNS 96.8% and 80.2% | UACC-257 melanoma 104% | M14 melanoma 107% and 108%

O=[N+]([O-])/C=C/c1ccc([N+](=O)[O-])cc1
-47.5% (active) and 72.1% (inactive): DU-145 prostate
5.65% (active) and 18.5% (inactive): K-562 leukemia
-27.5% (active) and 75.7% (inactive): SF-539 CNS
-8.72% (active) and 50.6% (inactive): COLO 205 colon
-29.1% (active) and 66.1% (inactive): M14 melanoma
inactive: NCI-H23 lung 56.7% and 68.7% | NCI-H226 lung 114% | NCI-H322M lung 90.4% and 92.5% | HOP-62 NSCLC 69.5% and 107% | NCI-H460 lung 19.9% and 102% | HOP-92 NSCLC 67.6% and 97.8% | NCI-H522 lung 81.6% and 47.3% | A549/ATCC NSCLC 44.2% and 101% | 786-0 renal 55.2% and 98.1% | MALME-3M melanoma 66.7% and 54.6% | MDA-MB-231 breast 66.5% and 84.5% | RXF 393 renal 101% | SF-268 CNS 25.4% and 103% | SF-295 CNS 76.2% and 104%
-4.16% (active) and 96.5% (inactive): UACC-257 melanoma

O=[N+]([O-])c1ccc(N2CCOCC2)c2c1no[n+]2[O-]
active: HOP-62 NSCLC 8.11% | NCI-H460 lung 6.53% | HOP-92 NSCLC -31.9% | NCI-H522 lung -70.5% | 786-0 renal -12.8% | COLO 205 colon -53.1% | DU-145 prostate 6.63% | K-562 leukemia -29.6% | MALME-3M melanoma -12.6% | RXF 393 renal -31.4% | SF-268 CNS 4.58% | SF-539 CNS -22.3% | M14 melanoma 0.168%
inactive: NCI-H23 lung 13.1% | NCI-H226 lung 35.7% | NCI-H322M lung 28.1% | A549/ATCC NSCLC 21.4% | MDA-MB-231 breast 34.3% | SF-295 CNS 20.5% | UACC-257 melanoma 41%

O=S(=O)(F)c1ccc(Cl)cc1
inactive: NCI-H23 lung 100% | NCI-H226 lung 109% | NCI-H322M lung 123% | HOP-62 NSCLC 106% | NCI-H460 lung 113% | HOP-92 NSCLC 86.8% | NCI-H522 lung 101% | A549/ATCC NSCLC 98.3% | 786-0 renal 107% | COLO 205 colon 107% | DU-145 prostate 130% | K-562 leukemia 112% | MALME-3M melanoma 123% | MDA-MB-231 breast 115% | RXF 393 renal 112% | SF-268 CNS 97.6% | SF-295 CNS 114% | SF-539 CNS 99.7% | UACC-257 melanoma 99.1% | M14 melanoma 104%
